{"source": "the supplement of paper PMC8728848", "test_in_all_cases": "glycan array binding signal (z-score within array); higher = stronger binding", "conditions_in_all_cases": "glycan notation: IUPAC condensed, linker removed", "key": {"[1]": {"molecular_target": "Fuc(a1-2)Gal(b1-3)GalNAc(b1-4)[Neu5Ac(a2-3)]Gal(b1-4)Glc", "procedure,_shortened": "(§1)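 The Consortium for Functional Glycomics database supplied 3228 glycan arrays, of which those lacking an available protein sequence were dropped. The binding signal, a within-array Z-score, was averaged across arrays of the same protein sequence and across linkers. Negative scores can be read as non-binding.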"}, "[2]": {"molecular_target": "Fuc(a1-2)Gal(b1-3)[Fuc(a1-4)]GlcNAc", "procedure,_shortened": "as §1"}, "[3]": {"molecular_target": "Fuc(a1-2)Gal(b1-4)[Fuc(a1-3)]GlcNAc(b1-2)Man(a1-3)[Fuc(a1-2)Gal(b1-4)[Fuc(a1-3)]GlcNAc(b1-2)Man(a1-6)]Man(b1-4)GlcNAc(b1-4)GlcNAc", "procedure,_shortened": "as §1"}, "[4]": {"molecular_target": "Fuc(a1-2)[Gal(a1-3)]Gal(b1-4)Glc", "procedure,_shortened": "as §1"}, "[5]": {"molecular_target": "Fuc(a1-2)[Gal(a1-3)]Gal(b1-4)GlcNAc", "procedure,_shortened": "as §1"}, "[6]": {"molecular_target": "Fuc(a1-3)[Gal(b1-4)]GlcNAc(b1-4)Gal(b1-4)[Fuc(a1-3)]GlcNAc(b1-4)Gal(b1-4)[Fuc(a1-3)]GlcNAc", "procedure,_shortened": "as §1"}, "[7]": {"molecular_target": "Fuc(a1-3)[Gal3S(b1-4)]GlcNAc6S", "procedure,_shortened": "as §1"}, "Fuc(a1-4)GlcNAc": {"molecular_target": "Fuc(a1-4)GlcNAc", "procedure,_shortened": "as §1"}, "Gal(a1-3)Gal": {"molecular_target": "Gal(a1-3)Gal", "procedure,_shortened": "as §1"}, "[8]": {"molecular_target": "Gal(a1-3)Gal(b1-3)[Fuc(a1-4)]GlcNAc(b1-2)Man(a1-3)[Gal(a1-3)Gal(b1-3)[Fuc(a1-4)]GlcNAc(b1-2)Man(a1-6)]Man(b1-4)GlcNAc(b1-4)GlcNAc", "procedure,_shortened": "as §1"}, "[9]": {"molecular_target": "Gal(a1-3)Gal(b1-4)GlcNAc(b1-3)GalNAc", "procedure,_shortened": "as §1"}, "[10]": {"molecular_target": "Gal(b1-3)GlcNAc(b1-3)Gal(b1-4)GlcNAc(b1-6)[Gal(b1-3)GlcNAc(b1-3)]Gal(b1-4)Glc", "procedure,_shortened": "as §1"}, "[11]": {"molecular_target": "Gal(b1-3)[Fuc(a1-4)]GlcNAc(b1-3)Gal(b1-4)[Fuc(a1-3)]GlcNAc", "procedure,_shortened": "as §1"}, "[12]": {"molecular_target": "Gal(b1-3)[Neu5Ac(a2-6)]GalNAc", "procedure,_shortened": "as §1"}, "[13]": {"molecular_target": "Gal(b1-4)GlcNAc(b1-3)[Gal(b1-4)GlcNAc(b1-6)]Gal(b1-4)GlcNAc", "procedure,_shortened": "as §1"}, "[14]": {"molecular_target": "Gal(b1-4)GlcNAc(b1-6)[Gal(b1-3)]GalNAc", "procedure,_shortened": "as §1"}, "[15]": {"molecular_target": "GalNAc(b1-4)GlcNAc(b1-2)Man(a1-3)[GalNAc(b1-4)GlcNAc(b1-2)Man(a1-6)]Man(b1-4)GlcNAc(b1-4)GlcNAc", "procedure,_shortened": "as §1"}, "[16]": {"molecular_target": "GlcNAc(a1-4)Gal(b1-4)GlcNAc(b1-3)Gal(b1-4)[Fuc(a1-3)]GlcNAc(b1-3)Gal(b1-4)[Fuc(a1-3)]GlcNAc", "procedure,_shortened": "as §1"}, "[17]": {"molecular_target": "GlcNAc(b1-2)Gal(b1-3)GalNAc", "procedure,_shortened": "as §1"}, "[18]": {"molecular_target": "GlcNAc(b1-3)Gal(b1-3)GalNAc", "procedure,_shortened": "as §1"}, "GlcNAc(b1-3)GalNAc": {"molecular_target": "GlcNAc(b1-3)GalNAc", "procedure,_shortened": "as §1"}, "[19]": {"molecular_target": "Man(a1-2)Man(a1-3)[Man(a1-6)]Man(a1-6)[Man(a1-2)Man(a1-3)]Man(b1-4)GlcNAc(b1-4)GlcNAc", "procedure,_shortened": "as §1"}, "[20]": {"molecular_target": "Man(a1-3)[Man(a1-6)]Man(a1-6)[Man(a1-3)]Man", "procedure,_shortened": "as §1"}, "[21]": {"molecular_target": "Neu5Ac(a2-3)Gal(b1-3)GlcNAc(b1-3)Gal(b1-4)GlcNAc", "procedure,_shortened": "as §1"}, "[22]": {"molecular_target": "Neu5Ac(a2-3)Gal(b1-4)GlcNAc(b1-3)Gal(b1-4)GlcNAc(b1-3)Gal(b1-4)GlcNAc", "procedure,_shortened": "as §1"}, "[23]": {"molecular_target": "Neu5Ac(a2-3)Gal(b1-4)GlcNAc(b1-3)Gal(b1-4)[Fuc(a1-3)]GlcNAc", "procedure,_shortened": "as §1"}, "[24]": {"molecular_target": "Neu5Ac(a2-3)Gal(b1-4)[Fuc(a1-3)]GlcNAc(b1-3)GalNAc", "procedure,_shortened": "as §1"}, "[25]": {"molecular_target": "Neu5Ac(a2-6)Gal(b1-4)GlcNAc(b1-2)Man(a1-3)[Neu5Ac(a2-6)Gal(b1-4)GlcNAc(b1-2)Man(a1-6)]Man(b1-4)GlcNAc(b1-4)GlcNAc", "procedure,_shortened": "as §1"}, "[26]": {"molecular_target": "Neu5Ac(a2-6)Gal(b1-4)GlcNAc(b1-2)Man(a1-6)[GlcNAc(b1-2)Man(a1-3)]Man(b1-4)GlcNAc(b1-4)GlcNAc", "procedure,_shortened": "as §1"}, "[27]": {"molecular_target": "Neu5Ac(a2-6)Gal(b1-4)GlcNAc(b1-3)GalNAc", "procedure,_shortened": "as §1"}, "[28]": {"molecular_target": "Neu5Ac(a2-6)GlcNAc(b1-4)GlcNAc", "procedure,_shortened": "as §1"}, "[29]": {"molecular_target": "Neu5Ac(a2-8)Neu5Ac(a2-8)Neu5Ac(a2-8)Neu5Ac(a2-3)[GalNAc(b1-4)]Gal(b1-4)Glc", "procedure,_shortened": "as §1"}, "[30]": {"molecular_target": "Neu5Gc(a2-3)Gal(b1-4)GlcNAc", "procedure,_shortened": "as §1"}}, "note": "Only a selection was taken, and the strongest signals are over-represented in it overall.", "data": [{"binder": "PEB3 (Campylobacter jejuni), Q0PBL7 (protein) MKKIITLFGACALAFSMANADVNLYGPGGPHTALKDIANKYSEKTGVKVNVNFGPQATWFEKAKKDADILFGASDQSALAIASDFGKDFNVSKIKPLYFREAIILTQKGNPLKIKGLKDLANKKVRIVVPEGAGKSNTSGTGVWEDMIGRTQDIKTIQNFRNNIVAFVPNSGSARKLFAQDQADAWITWIDWSKSNPDIGTAVAIEKDLVVYRTFNVIAKEGASKETQDFIAYLSSKEAKEIFKKYGWRE", "values": [{"measurement": "glycan array binding signal (z-score)", "setting": "[1]", "value": 0.671}, {"measurement": "glycan array binding signal (z-score)", "setting": "[2]", "value": 7.5}, {"measurement": "glycan array binding signal (z-score)", "setting": "[3]", "value": 4.64}, {"measurement": "glycan array binding signal (z-score)", "setting": "[4]", "value": -1.35}, {"measurement": "glycan array binding signal (z-score)", "setting": "[5]", "value": 0.283}, {"measurement": "glycan array binding signal (z-score)", "setting": "[6]", "value": 0.144}, {"measurement": "glycan array binding signal (z-score)", "setting": "[7]", "value": 0.696}, {"measurement": "glycan array binding signal (z-score)", "setting": "Fuc(a1-4)GlcNAc", "value": -0.82}, {"measurement": "glycan array binding signal (z-score)", "setting": "Gal(a1-3)Gal", "value": -0.384}, {"measurement": "glycan array binding signal (z-score)", "setting": "[8]", "value": 4.25}, {"measurement": "glycan array binding signal (z-score)", "setting": "[9]", "value": 0.06}, {"measurement": "glycan array binding signal (z-score)", "setting": "[10]", "value": -0.921}, {"measurement": "glycan array binding signal (z-score)", "setting": "[11]", "value": -0.524}, {"measurement": "glycan array binding signal (z-score)", "setting": "[12]", "value": -1.27}, {"measurement": "glycan array binding signal (z-score)", "setting": "[13]", "value": -0.199}, {"measurement": "glycan array binding signal (z-score)", "setting": "[14]", "value": 0.227}, {"measurement": "glycan array binding signal (z-score)", "setting": "[15]", "value": 4.25}, {"measurement": "glycan array binding signal (z-score)", "setting": "[16]", "value": 3.7}, {"measurement": "glycan array binding signal (z-score)", "setting": "[17]", "value": -0.834}, {"measurement": "glycan array binding signal (z-score)", "setting": "[18]", "value": 2.96}, {"measurement": "glycan array binding signal (z-score)", "setting": "GlcNAc(b1-3)GalNAc", "value": -0.715}, {"measurement": "glycan array binding signal (z-score)", "setting": "[19]", "value": -0.005}, {"measurement": "glycan array binding signal (z-score)", "setting": "[20]", "value": -1.11}, {"measurement": "glycan array binding signal (z-score)", "setting": "[21]", "value": -0.117}, {"measurement": "glycan array binding signal (z-score)", "setting": "[22]", "value": -1.17}, {"measurement": "glycan array binding signal (z-score)", "setting": "[23]", "value": 0.473}, {"measurement": "glycan array binding signal (z-score)", "setting": "[24]", "value": 4.53}, {"measurement": "glycan array binding signal (z-score)", "setting": "[25]", "value": 0.39}, {"measurement": "glycan array binding signal (z-score)", "setting": "[26]", "value": -0.237}, {"measurement": "glycan array binding signal (z-score)", "setting": "[27]", "value": -0.21}, {"measurement": "glycan array binding signal (z-score)", "setting": "[28]", "value": -0.895}, {"measurement": "glycan array binding signal (z-score)", "setting": "[29]", "value": -0.3}, {"measurement": "glycan array binding signal (z-score)", "setting": "[30]", "value": -0.701}]}]}
